Assay outcomes: PubChem BioAssay, several laboratories
A selection: hits, their analogues and other compounds. The true share with any hit is near 11%.
Autophagy HCS = autophagy modulators in MEF cells, primary screen, imaging, high-content, MEF GFP-LC3; calls only at 10 µM (by protocol); AID 463193, 2010; 0.98% of 190,000 active; MEF GFP-LC3 puncta imaging; test concentration mostly 10 µM;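 active = percentage of spot-positive cells more than 3 SD above its plate mean, without a fluorescence outlier flag or 80% toxicity; inconclusive = no clear call, values can overlap the other calls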
Insulin prom inh = inhibitors of insulin promoter-driven GFP, primary screen, imaging, TRM-6 cells (human fetal islet line), eGFP reporter, cell count; AID 1273, 2008; 0.9% of 130,000 active; inhibition, % at 2 µM; reporter expression induced with tamoxifen;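 active = inhibition above the mean plus 3 SD, with well images judged a real hit on visual review, cut at about 60% in these data, passing the limit was not always enough; inconclusive = inhibition over the cutoff but images rejected on review; inactive = inhibition not above the cutoff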
Ins promoter up = insulin promoter activators in MIN6 cells, imaging, high-content screening, mouse beta cells; 0.3% of 190,000 active; AID 1625, 2009; MIN6 insulin promoter-GFP reporter; hits give high values; z-score at 5 µM;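 active = z-score above 3 at 5 µM with at least 500 cells counted in the well; inconclusive = wells under 500 cells, flagged as cytotoxic or low count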
Lmaj promast = Leishmania major promastigote growth inhibition, primary screen. 9% of 200,000 active. inhibition, % at 10 µM. Leishmania major promastigotes, resazurin fluorescence viability; in the data active = inhibition above about 50%;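 note: promastigotes grown with compound for 44 hours at 28 °C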
WT yeast gro inh = growth inhibition of WT strain, primary screen, mitochondrial fusion inhibitor project, WT and mutant strains, chemical genetic. mitochondrial fusion phenotypic screen. inhibition, % at 10 µM. 2.1% of 190,000 active. AID 1362, 2008; in the data active = inhibition above about 58%; tested in S. cerevisiae
Hits are given with their value; i = inactive; ? = inconclusive; nt = no result shown; + = active, no number.

SMILES	Autophagy HCS	Insulin prom inh	Ins promoter up	Lmaj promast	WT yeast gro inh
C=CCOC(=O)C1=C(C)NC(=S)NC1/C=C/c1ccccc1 (configuration not stated)	i	i	nt	89	nt
CNCC(=O)N1CCN(c2ncc(C(F)(F)F)cc2Cl)CC1	i	nt	i	71	i
c1cncc(CSc2nnc3ccc(-c4ccco4)nn23)c1	i	nt	i	i	i
CC1CCN(C(=O)CSc2nnc(CN3CCOCC3)n2-c2ccccc2)CC1	i	i	i	i	i
FC(F)(F)c1cccc(NC(=S)NCCN2CCOCC2)c1	i	i	i	i	i
CN(c1ccc(C(=O)NCCSCc2ccccc2)cc1)S(=O)(=O)c1ccccc1	i	i	i	82	i
Cc1ccc(-c2csc3nc(SCC(N)=O)n(Cc4ccccc4)c(=O)c23)cc1	i	i	i	51.5	i
CCOC(=O)c1ccc(NC(=O)C2CCN(S(=O)(=O)c3ccccc3)CC2)cc1	nt	nt	nt	i	i
O=[N+]([O-])c1cc(C(F)(F)F)ccc1NCCc1c[nH]c2ccccc12	i	nt	i	i	62
CC(=O)Nc1ccc(CN2CCCCCCC2)cc1	i	nt	i	i	i
O=C(CNC(=S)N(Cc1ccccc1)Cc1ccccc1F)NCc1ccccc1	i	i	i	i	75
O=C(CSc1nnc(Cn2c(=O)sc3ccccc32)n1-c1ccccc1)Nc1nccs1	i	i	i	i	i
CC(=O)Nc1ccc(/C=C(\C#N)C(=O)NCc2ccccc2)cc1	i	i	i	i	i
CCOC(=O)c1ccccc1NC(=O)c1cn(-c2ccc(OC)cc2)c(=O)c2ccccc12	i	i	i	92	i
COc1ccccc1CN(Cc1nc2ccccc2c(=O)[nH]1)S(=O)(=O)c1ccc2ccccc2c1	i	i	i	90	i
Fc1ccccc1Nc1nc(-c2ccncc2)nc2ccccc12	i	nt	i	96	i
COc1ccc(-c2nc(-c3cccc(C)c3)no2)cc1OC	i	i	nt	i	i
CCC(c1nnc(SCC(=O)Nc2cc(Cl)ccc2C#N)n1C1CCCCC1)N(C)C (configuration not stated)	i	i	i	76.5	i
COC(=O)CN(c1nc(C)cc(OC)n1)S(=O)(=O)c1ccc(C)cc1	i	i	i	i	i
CCN(CC)C(=S)SC1=CCS(=O)(=O)C1	i	i	i	i	i
Cn1cc(CN2CCCC(CO)(Cc3cccc(Cl)c3)C2)cn1 (configuration not stated)	i	nt	i	81.2	i
O=C(NC1CC1)c1ccc(CN(c2ccccc2)S(=O)(=O)c2ccccc2)cc1	i	i	i	58	i
Cc1cc(O)c(-c2n[nH]c3c2C(c2cccc(O)c2)N(Cc2cccnc2)C3=O)cc1Cl (configuration not stated)	i	nt	i	i	i
O=C(CN1C(=O)NC2(CCCc3ccccc32)C1=O)Nc1cccc(S(=O)(=O)N2CCCCC2)c1 (configuration not stated)	i	i	nt	i	i
O=C(Cc1ccccc1Cl)NCCCn1ccnc1	i	i	i	61.8	i
SMILES	Autophagy HCS	Insulin prom inh	Ins promoter up	Lmaj promast	WT yeast gro inh
CC1CCN(C2=NC(=O)/C(=C/c3cn(-c4ccccc4)nc3-c3cccc(S(=O)(=O)N(C)C)c3)S2)CC1	i	nt	i	79.6	i
O=c1c(C(c2nnnn2C2CCCCC2)N2CCCCC2)coc2ccc(Cl)cc12 (configuration not stated)	i	i	i	62	i
O=C(N/N=C/c1cnc(N2CCCCC2)s1)c1ccc(C(F)(F)F)cc1	i	nt	i	i	i
COc1cc(OC)c(CN2CCC(CO)(CCOc3ccccc3)CC2)c(OC)c1	i	i	nt	i	i
CC(C)(C)NC(=O)CSc1nc(-c2ccc(F)cc2)cs1	i	nt	i	i	i
CCOC(=O)c1c(C)[nH]c(C)c1C(=O)COC(=O)/C=C/c1ccc(Cl)cc1	i	i	i	i	74
CCn1cc([N+](=O)[O-])c(C(=O)N2N=C(c3ccc4ccccc4c3)CC2c2ccccc2O)n1 (configuration not stated)	i	i	nt	i	i
NC(=S)NC(=O)/C=C/c1ccccc1	i	i	i	i	i
CCOC(=O)C1CCN(C(=O)c2ccc(CNS(=O)(=O)c3ccc(OC)cc3)cc2)CC1	+	nt	i	i	i
COc1cc(OC)cc(C(=O)Nn2cc(C(=O)Nc3ccc(F)cc3F)c3ccccc3c2=O)c1	i	i	i	i	i
COC(=O)c1cc(OC)c(OC)cc1NCC(=O)Nc1ccc(OC)c(OC)c1	i	i	i	53	i
CN(C)c1ccc(C(c2nnnn2C2CCCCC2)N2CCN(C(=O)c3ccco3)CC2)cc1 (configuration not stated)	i	i	nt	i	nt
Cn1ncc(Cl)c1C(=O)Nc1cccc(Cl)c1	i	i	nt	i	i
CCOc1ncccc1C(=O)N1CCCSC1=Nc1ccc(C(C)=O)cc1	i	nt	i	i	i
CCCCn1c(/C=C/c2ccco2)nc2ccccc21	i	nt	i	63	i
Cc1ccc(Sc2ccc(NC(=O)CCl)cc2)cc1C	i	i	i	100.0	66.4
CCCCCCCc1ccc(-c2ccc(O)cc2)nc1	i	nt	i	i	74
CN(C)C(=O)c1ccc(NC(=O)COc2ccc([N+](=O)[O-])cc2)cc1	i	nt	i	i	i
O=c1c(-c2ccc(Cl)cc2)coc2c(CN3CCOCC3)c(O)ccc12	i	nt	i	59.3	i
Cn1c(N)c(C(=O)COC(=O)c2cc(-c3ccccc3)nc3ccccc23)c(=O)n(Cc2ccccc2)c1=O	i	i	i	i	i
CCOC(=O)N1CCC(N2C(=O)c3ccccc3C2Nc2ccc(S(=O)(=O)N3CCCCC3)cc2)CC1 (configuration not stated)	i	i	i	i	i
COc1ccc2occ(C(=O)c3coc4ccc(O)c(CN(C)C)c34)c2c1	i	i	i	75	i
CSc1ncc(CO)n1Cc1ccccc1	i	nt	i	i	i
COc1ccc(C2=NOC(C(=O)Nc3cccnc3Cl)C2)cc1 (configuration not stated)	+	nt	i	i	i
CCOC(=O)C1=C(O)c2ccccc2C(=O)/C1=C\c1ccc(CC)cc1	i	i	i	i	i
SMILES	Autophagy HCS	Insulin prom inh	Ins promoter up	Lmaj promast	WT yeast gro inh
CCCOC(=O)c1ccc(NC(=O)c2cc(Cl)ccc2OC)cc1	i	nt	i	i	i
Nc1cc(C(=O)O)ccc1N1CCCCCC1	i	i	i	i	i
COc1ccc(NC(=O)CNS(=O)(=O)c2cccc3nonc23)c(OC)c1	i	i	i	i	i
COc1ccc2nc(N3C(=O)CC(Cc4ccc(C)cc4)C3=O)sc2c1 (configuration not stated)	i	i	i	76	i
CCN1CCN(C(=O)CCc2nc3ccccc3n2-c2ccccc2)CC1	i	i	i	58	i
Cc1cc(=O)oc2cc(NC(=O)c3cc4ccccc4o3)ccc12	+	i	nt	i	i
CCC(C)NCCCOc1ccc([N+](=O)[O-])cc1 (configuration not stated)	i	i	nt	i	i
Oc1ccc(Br)cc1-c1nc2cnccn2c1NC1CCCCC1	i	i	i	85	i
